# Source: paper PMC7862700, “An all-to-all approach to the identification of sequence-specific readers for epigenetic DNA modifications on cytosine”
# Tests used:
# Experiment in all cases: DAPPL (digital affinity profiling via proximity ligation, sequencing); 10 mM Tris-HCl pH 7.5, 50 mM NaCl, 1 mM DTT, 4% glycerol, room temperature, 30 min; GST-TFs on glutathione beads, 16-mer random dsDNA library, 0.1% formaldehyde crosslink after washing; high values mean tight binding
# [1] = target: T1, FLI1 (Homo sapiens, UniProt Q01543 1-452); settings: protein: recombinant; tags: N-terminal GST; dsDNA, one strand shown
# T1 sequence: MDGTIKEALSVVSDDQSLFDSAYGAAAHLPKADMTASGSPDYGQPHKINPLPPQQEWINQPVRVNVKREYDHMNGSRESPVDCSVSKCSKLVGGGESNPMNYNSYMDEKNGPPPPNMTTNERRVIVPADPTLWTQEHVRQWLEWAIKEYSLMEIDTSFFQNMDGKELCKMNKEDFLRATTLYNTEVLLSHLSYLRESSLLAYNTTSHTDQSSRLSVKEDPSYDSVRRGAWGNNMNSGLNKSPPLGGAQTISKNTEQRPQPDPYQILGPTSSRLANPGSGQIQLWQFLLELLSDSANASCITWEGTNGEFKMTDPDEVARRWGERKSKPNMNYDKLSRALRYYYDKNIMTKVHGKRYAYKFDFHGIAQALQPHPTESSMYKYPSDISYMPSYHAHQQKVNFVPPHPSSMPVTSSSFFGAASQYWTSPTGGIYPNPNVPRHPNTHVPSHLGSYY
# Method in brief: (§1)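 Each value of binding signal is a hexamer's read frequency for a factor divided by the same hexamer's frequency in the tag-only sample. Barcoded, bead-captured GST fusions of human transcription factors made in yeast were pooled with that sample and incubated with 200 nmole of a random double-stranded 16-mer DNA library in Tris/NaCl/DTT/glycerol buffer at room temperature for 30 min. Washing, 0.1% formaldehyde crosslinking, proximity ligation, PCR and Illumina NextSeq500 sequencing followed.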
# [2] = target: T2, ELK1 (Homo sapiens, UniProt P19419 1-428); settings: protein: recombinant; tags: N-terminal GST; dsDNA, one strand shown
# T2 sequence: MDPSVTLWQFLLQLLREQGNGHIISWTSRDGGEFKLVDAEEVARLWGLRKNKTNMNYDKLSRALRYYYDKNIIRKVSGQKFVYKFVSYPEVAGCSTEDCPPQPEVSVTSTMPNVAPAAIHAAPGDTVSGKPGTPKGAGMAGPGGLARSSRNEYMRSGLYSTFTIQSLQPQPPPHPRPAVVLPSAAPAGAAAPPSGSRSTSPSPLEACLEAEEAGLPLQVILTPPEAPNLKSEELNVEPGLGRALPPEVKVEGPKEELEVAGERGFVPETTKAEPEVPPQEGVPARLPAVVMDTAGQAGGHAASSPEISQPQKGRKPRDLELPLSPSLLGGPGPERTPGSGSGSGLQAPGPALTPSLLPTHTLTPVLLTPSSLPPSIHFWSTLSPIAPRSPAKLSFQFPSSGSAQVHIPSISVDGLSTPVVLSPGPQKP
# Method in brief: as §1
# [3] = target: T3, GABPA (Homo sapiens, UniProt Q06546 1-454); settings: protein: recombinant; tags: N-terminal GST; dsDNA, one strand shown
# T3 sequence: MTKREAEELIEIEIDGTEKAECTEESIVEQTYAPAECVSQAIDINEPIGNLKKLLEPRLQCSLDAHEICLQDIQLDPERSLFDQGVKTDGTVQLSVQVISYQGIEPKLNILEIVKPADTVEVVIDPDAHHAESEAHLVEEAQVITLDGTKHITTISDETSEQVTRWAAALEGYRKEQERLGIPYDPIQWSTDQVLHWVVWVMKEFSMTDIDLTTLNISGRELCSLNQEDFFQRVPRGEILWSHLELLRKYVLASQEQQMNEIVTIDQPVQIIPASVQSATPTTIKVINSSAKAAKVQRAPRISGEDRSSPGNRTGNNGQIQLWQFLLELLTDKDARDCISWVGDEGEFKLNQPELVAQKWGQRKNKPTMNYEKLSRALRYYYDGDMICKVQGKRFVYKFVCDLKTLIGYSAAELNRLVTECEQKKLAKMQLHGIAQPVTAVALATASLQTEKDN
# Method in brief: as §1
# [4] = target: T4, ERG (Homo sapiens, UniProt P11308 1-479); settings: protein: recombinant; tags: N-terminal GST; dsDNA, one strand shown
# T4 sequence: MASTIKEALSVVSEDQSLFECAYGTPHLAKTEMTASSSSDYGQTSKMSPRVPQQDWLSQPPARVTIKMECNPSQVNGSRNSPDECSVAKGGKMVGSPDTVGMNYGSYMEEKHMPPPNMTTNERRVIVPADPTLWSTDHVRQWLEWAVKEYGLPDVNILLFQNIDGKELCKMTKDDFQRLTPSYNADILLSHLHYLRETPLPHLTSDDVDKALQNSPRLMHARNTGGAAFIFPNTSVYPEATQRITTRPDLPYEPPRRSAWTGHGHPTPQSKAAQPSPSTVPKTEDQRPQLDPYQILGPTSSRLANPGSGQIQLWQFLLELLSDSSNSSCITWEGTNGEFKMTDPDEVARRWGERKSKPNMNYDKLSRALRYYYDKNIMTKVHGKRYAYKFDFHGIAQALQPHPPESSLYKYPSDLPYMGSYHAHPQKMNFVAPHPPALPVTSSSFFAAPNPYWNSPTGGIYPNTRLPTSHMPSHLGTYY
# Method in brief: as §1
# [5] = target: ELF1 (Homo sapiens, UniProt P32519 1-619); settings: protein: recombinant; tags: N-terminal GST; dsDNA, one strand shown
# Method in brief: as §1
# [6] = target: T5, EHF (Homo sapiens, UniProt Q9NZC4 1-300); settings: protein: recombinant; tags: N-terminal GST; dsDNA, one strand shown
# T5 sequence: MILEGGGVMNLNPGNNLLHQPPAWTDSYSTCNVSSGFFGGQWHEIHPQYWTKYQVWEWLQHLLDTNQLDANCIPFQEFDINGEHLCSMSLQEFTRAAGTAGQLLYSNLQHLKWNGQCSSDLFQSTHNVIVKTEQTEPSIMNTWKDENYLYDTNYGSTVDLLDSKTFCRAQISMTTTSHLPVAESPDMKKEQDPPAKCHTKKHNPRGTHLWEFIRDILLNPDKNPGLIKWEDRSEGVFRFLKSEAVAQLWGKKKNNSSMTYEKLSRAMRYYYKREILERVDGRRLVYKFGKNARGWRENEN
# Method in brief: as §1
# [7] = target: SPI1 (Homo sapiens, UniProt P17947 1-270); settings: protein: recombinant; tags: N-terminal GST; dsDNA, one strand shown
# Method in brief: as §1
# [8] = target: SPIB (Homo sapiens, UniProt Q01892 1-262); settings: protein: recombinant; tags: N-terminal GST; dsDNA, one strand shown
# Method in brief: as §1
# [9] = target: T6, ELK3 (Homo sapiens, UniProt P41970 1-407); settings: protein: recombinant; tags: N-terminal GST; dsDNA, one strand shown
# T6 sequence: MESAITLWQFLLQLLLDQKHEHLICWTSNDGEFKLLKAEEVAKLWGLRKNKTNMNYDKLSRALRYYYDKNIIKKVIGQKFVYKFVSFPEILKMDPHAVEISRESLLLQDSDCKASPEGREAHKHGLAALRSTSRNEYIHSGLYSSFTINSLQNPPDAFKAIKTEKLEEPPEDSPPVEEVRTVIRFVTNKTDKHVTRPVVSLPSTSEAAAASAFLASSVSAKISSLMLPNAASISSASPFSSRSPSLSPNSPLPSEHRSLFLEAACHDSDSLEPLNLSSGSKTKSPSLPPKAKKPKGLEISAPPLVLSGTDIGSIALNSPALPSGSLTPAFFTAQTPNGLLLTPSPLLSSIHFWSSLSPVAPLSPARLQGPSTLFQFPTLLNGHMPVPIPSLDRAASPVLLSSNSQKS
# Method in brief: as §1
# [10] = target: T7, FEV (Homo sapiens, UniProt Q99581 1-238); settings: protein: recombinant; tags: N-terminal GST; dsDNA, one strand shown
# T7 sequence: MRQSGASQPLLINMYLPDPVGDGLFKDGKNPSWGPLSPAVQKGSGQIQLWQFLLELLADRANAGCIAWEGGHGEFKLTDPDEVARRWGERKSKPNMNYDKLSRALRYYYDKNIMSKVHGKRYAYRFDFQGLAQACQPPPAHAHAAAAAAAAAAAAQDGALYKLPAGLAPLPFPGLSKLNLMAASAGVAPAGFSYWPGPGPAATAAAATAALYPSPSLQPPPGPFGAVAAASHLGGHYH
# Method in brief: as §1
# [11] = target: ETV5 (Homo sapiens, UniProt P41161 1-510); settings: protein: recombinant; tags: N-terminal GST; dsDNA, one strand shown
# Method in brief: as §1
# [12] = target: HSF1 (Homo sapiens, UniProt Q00613 1-529); settings: protein: recombinant; tags: N-terminal GST; chain copies: 3; dsDNA, one strand shown
# Method in brief: as §1
# [13] = target: T8, SPIC (Homo sapiens, UniProt Q8N5J4 1-248); settings: protein: recombinant; tags: N-terminal GST; dsDNA, one strand shown
# T8 sequence: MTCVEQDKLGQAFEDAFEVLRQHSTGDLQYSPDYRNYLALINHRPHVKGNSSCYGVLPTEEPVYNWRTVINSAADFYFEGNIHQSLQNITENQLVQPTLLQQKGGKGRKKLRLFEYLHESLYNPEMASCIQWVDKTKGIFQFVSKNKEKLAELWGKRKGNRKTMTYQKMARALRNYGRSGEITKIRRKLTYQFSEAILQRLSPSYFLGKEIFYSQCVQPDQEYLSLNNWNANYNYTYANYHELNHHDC
# Method in brief: as §1
# [14] = target: ELF4 (Homo sapiens, UniProt Q99607 1-663); settings: protein: recombinant; tags: N-terminal GST; dsDNA, one strand shown
# Method in brief: as §1
# [15] = target: T9, ELK4 (Homo sapiens, UniProt P28324-2 1-405); settings: protein: recombinant; tags: N-terminal GST; dsDNA, one strand shown
# T9 sequence: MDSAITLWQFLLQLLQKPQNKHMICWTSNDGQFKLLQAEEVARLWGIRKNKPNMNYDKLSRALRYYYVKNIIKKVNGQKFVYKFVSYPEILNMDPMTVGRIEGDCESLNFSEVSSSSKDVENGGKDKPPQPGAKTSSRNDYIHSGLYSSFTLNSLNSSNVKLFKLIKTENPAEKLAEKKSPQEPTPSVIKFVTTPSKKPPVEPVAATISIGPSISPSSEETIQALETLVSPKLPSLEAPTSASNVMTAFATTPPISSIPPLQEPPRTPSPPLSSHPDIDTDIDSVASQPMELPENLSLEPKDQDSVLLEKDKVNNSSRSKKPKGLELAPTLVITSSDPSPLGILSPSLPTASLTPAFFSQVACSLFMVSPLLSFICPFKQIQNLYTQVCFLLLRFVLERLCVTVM
# Method in brief: as §1
# [16] = target: T10, ETV2 (Homo sapiens, UniProt O00321 1-342); settings: protein: recombinant; tags: N-terminal GST; dsDNA, one strand shown
# T10 sequence: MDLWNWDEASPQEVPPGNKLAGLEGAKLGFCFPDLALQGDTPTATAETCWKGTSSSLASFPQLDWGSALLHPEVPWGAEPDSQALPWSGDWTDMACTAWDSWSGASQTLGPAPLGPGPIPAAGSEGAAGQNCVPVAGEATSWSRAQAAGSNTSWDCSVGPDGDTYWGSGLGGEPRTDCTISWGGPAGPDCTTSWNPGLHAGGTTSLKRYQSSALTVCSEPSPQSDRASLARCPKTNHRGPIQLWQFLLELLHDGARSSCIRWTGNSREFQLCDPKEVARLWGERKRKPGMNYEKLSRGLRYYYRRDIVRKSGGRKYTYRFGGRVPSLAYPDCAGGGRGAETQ
# Method in brief: as §1
# [17] = target: T11, ELF3 (Homo sapiens, UniProt P78545 1-371); settings: protein: recombinant; tags: N-terminal GST; dsDNA, one strand shown
# T11 sequence: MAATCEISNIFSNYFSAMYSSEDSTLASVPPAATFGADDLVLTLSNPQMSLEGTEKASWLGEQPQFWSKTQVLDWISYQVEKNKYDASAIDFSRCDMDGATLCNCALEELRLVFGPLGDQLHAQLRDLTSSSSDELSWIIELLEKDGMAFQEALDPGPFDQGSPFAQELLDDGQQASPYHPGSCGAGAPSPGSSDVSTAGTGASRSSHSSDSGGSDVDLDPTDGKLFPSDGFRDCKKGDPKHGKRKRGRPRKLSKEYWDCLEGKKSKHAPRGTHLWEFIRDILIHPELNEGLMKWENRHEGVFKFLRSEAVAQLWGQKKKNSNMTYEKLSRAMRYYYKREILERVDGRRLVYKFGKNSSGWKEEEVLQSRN
# Method in brief: as §1
# [18] = target: CRX (Homo sapiens, UniProt O43186 1-299); settings: protein: recombinant; tags: N-terminal GST; dsDNA, one strand shown
# Method in brief: as §1
# [19] = target: ETV1 (Homo sapiens, UniProt P50549 1-477); settings: protein: recombinant; tags: N-terminal GST; dsDNA, one strand shown
# Method in brief: as §1
# ETV5, sequence (P41161 whole entry): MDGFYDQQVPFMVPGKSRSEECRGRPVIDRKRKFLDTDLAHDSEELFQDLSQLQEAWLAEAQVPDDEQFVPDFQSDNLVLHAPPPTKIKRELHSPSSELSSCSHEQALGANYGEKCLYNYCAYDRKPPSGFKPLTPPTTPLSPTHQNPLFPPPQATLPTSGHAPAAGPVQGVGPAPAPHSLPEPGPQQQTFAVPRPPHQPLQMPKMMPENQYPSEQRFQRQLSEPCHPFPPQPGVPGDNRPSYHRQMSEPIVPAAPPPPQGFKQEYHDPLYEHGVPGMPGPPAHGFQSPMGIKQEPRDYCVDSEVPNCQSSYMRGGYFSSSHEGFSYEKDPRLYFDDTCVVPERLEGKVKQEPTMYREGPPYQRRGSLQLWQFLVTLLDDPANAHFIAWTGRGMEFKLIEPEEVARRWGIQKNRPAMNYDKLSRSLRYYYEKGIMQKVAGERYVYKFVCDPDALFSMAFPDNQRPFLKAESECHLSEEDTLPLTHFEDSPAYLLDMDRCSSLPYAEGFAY
# ELF1, sequence (P32519 whole entry): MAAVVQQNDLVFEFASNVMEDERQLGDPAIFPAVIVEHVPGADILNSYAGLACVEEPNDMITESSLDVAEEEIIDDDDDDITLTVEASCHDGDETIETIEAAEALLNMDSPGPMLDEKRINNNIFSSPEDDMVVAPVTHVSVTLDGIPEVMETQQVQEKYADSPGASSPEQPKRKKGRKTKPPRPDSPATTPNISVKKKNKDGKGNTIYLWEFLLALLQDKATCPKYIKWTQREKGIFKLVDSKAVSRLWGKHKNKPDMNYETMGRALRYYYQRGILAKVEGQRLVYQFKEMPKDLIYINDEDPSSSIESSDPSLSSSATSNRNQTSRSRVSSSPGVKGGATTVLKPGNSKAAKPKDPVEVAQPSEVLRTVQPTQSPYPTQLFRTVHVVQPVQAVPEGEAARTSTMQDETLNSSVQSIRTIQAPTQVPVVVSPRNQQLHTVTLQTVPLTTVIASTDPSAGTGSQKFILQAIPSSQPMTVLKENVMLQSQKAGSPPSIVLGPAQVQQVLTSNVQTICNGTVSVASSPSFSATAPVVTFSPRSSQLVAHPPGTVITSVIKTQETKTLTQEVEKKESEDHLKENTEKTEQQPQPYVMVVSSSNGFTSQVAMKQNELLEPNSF
# ELF4, sequence (Q99607 whole entry): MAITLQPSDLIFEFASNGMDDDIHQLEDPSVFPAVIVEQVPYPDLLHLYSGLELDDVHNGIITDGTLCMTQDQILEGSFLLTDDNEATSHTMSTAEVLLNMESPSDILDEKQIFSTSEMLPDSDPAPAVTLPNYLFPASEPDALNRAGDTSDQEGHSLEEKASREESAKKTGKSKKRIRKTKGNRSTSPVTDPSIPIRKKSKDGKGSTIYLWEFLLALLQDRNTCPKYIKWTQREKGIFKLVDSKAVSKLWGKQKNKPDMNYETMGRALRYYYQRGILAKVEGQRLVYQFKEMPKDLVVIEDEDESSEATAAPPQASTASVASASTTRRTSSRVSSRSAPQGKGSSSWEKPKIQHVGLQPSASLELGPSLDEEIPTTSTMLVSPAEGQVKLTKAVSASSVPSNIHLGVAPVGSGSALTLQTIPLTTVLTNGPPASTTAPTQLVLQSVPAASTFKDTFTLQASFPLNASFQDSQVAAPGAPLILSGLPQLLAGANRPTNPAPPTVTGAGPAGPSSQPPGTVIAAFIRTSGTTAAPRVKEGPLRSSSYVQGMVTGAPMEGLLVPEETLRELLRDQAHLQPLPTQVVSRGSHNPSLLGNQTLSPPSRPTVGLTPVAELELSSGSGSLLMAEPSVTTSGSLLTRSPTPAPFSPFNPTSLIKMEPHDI
# HSF1, sequence (Q00613 whole entry): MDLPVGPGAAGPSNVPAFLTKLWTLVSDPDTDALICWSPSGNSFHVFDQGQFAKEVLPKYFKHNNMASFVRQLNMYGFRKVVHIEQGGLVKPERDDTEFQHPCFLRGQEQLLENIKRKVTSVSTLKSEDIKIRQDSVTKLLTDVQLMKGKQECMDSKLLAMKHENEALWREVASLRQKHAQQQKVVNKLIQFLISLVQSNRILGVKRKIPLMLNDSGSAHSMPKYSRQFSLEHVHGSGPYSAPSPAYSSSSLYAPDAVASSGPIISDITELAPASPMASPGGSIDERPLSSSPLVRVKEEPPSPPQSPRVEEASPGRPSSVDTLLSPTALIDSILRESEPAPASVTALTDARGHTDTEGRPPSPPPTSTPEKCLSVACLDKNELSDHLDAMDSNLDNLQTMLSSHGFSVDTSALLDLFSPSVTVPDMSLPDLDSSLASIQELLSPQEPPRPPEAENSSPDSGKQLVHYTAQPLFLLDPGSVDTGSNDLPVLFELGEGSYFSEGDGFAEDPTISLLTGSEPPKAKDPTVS
# SPIB, sequence (Q01892 whole entry): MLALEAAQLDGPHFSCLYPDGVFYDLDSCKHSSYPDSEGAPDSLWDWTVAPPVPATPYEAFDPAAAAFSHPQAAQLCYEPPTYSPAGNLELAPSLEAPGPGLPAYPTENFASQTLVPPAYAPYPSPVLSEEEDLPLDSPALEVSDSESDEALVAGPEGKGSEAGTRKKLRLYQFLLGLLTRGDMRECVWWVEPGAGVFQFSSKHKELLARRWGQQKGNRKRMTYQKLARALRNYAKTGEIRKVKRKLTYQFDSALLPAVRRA
# ETV1, sequence (P50549 whole entry): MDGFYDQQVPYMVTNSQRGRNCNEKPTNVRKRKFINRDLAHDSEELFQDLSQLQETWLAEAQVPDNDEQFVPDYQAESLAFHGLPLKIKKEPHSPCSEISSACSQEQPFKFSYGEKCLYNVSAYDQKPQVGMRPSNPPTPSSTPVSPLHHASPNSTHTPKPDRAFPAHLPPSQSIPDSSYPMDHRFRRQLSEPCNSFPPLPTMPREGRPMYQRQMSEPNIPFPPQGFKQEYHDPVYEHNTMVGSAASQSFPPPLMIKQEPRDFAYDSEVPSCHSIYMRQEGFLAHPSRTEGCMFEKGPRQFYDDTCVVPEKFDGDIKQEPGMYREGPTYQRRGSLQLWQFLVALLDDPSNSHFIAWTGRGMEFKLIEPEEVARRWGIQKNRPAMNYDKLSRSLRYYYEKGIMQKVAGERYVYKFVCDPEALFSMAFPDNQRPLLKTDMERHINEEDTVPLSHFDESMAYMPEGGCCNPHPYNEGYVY
# CRX, sequence (O43186 whole entry): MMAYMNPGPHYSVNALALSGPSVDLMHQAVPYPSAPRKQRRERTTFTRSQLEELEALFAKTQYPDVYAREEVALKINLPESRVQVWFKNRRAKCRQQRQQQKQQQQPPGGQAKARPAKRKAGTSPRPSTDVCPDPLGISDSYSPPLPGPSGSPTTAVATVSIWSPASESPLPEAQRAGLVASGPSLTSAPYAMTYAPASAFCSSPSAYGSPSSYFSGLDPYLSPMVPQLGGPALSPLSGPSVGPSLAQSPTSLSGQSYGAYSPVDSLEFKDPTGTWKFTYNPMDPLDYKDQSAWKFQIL
sequence,measurement,setting,value
GGTTTA,binding signal,[1],"1.12 fold enrichment (6-mer frequency, TF over GST control)"
same,binding signal,[2],"1.01 fold enrichment (6-mer frequency, TF over GST control)"
same,binding signal,[3],"1.05 fold enrichment (6-mer frequency, TF over GST control)"
same,binding signal,[4],"1.1 fold enrichment (6-mer frequency, TF over GST control)"
same,binding signal,[5],"1.02 fold enrichment (6-mer frequency, TF over GST control)"
same,binding signal,[6],"1.08 fold enrichment (6-mer frequency, TF over GST control)"
same,binding signal,[7],"1.09 fold enrichment (6-mer frequency, TF over GST control)"
same,binding signal,[8],"1.05 fold enrichment (6-mer frequency, TF over GST control)"
same,binding signal,[9],"1.07 fold enrichment (6-mer frequency, TF over GST control)"
same,binding signal,[10],"1.05 fold enrichment (6-mer frequency, TF over GST control)"
same,binding signal,[11],"1.06 fold enrichment (6-mer frequency, TF over GST control)"
same,binding signal,[12],"1.29 fold enrichment (6-mer frequency, TF over GST control)"
same,binding signal,[13],"1.13 fold enrichment (6-mer frequency, TF over GST control)"
same,binding signal,[14],"1.06 fold enrichment (6-mer frequency, TF over GST control)"
same,binding signal,[15],"1.13 fold enrichment (6-mer frequency, TF over GST control)"
same,binding signal,[16],"1.15 fold enrichment (6-mer frequency, TF over GST control)"
same,binding signal,[17],"1.13 fold enrichment (6-mer frequency, TF over GST control)"
same,binding signal,[18],"1.66 fold enrichment (6-mer frequency, TF over GST control)"
same,binding signal,[19],"1.05 fold enrichment (6-mer frequency, TF over GST control)"
